# Assay outcomes as filed in PubChem.
# Pf Dd2 inh – inhibitors of Plasmodium falciparum Dd2 growth; P. falciparum Dd2 growth, SYBR Green, 72 h; Potency, µM (top dose mostly 28.9 µM), for the others: at the top dose activity, negative = inhibition, usual class: inhibitors; hit rate 4.3% among 120,000; AID 1347417; active = well fitted inhibition curve with a large enough effect;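 also: plate controls were DMSO vehicle for no effect and reference drug for full effect; nearly all actives have a fitted effect of over 65% in size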
#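 Readout: SYBR Green fluorescence, 485 nm excitation, 535 nm emission, after ~16 h lysis at 37C. Before that, Dd2-infected red cells (2.5% hematocrit) grew 72 h with compound, 29 uM top final concentration.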
# An asterisk follows results filed as active; i = inactive; [ ] = dose if it differs, or a comment. The entries come from a sample that favours hits as a whole. Potency is read from the fitted curve at half-maximal effect.
SMILES,Pf Dd2 inh
O=C(C1CCOCC1)N1CCC2(COc3ncccc3[S+](=O)([O-])N2)C1 (stereo not given),12%
CCc1noc(-c2ccn3c(CNC(=O)COc4ccc(F)cc4)nnc3c2)n1,-3%
COc1ccc(-c2ccccc2NC(=O)C2CCCN(CC=C(C)C)C2)cc1 (stereo not given),7.9µM*
COc1ccc(-c2noc([C@@H]3CCCN3C(=O)c3ccc(Cl)cc3OC)n2)cc1,28%
CCOC(=O)c1cnc2c(ccc3ccccc32)c1Nc1ccccc1OC,9%
CNC(=O)CCn1ncc2cc(OCc3ccccc3-c3ccsc3)ccc21,6.3µM*
N#CCn1nc2n(c1=O)CCN(S(=O)(=O)c1cccc3cccnc13)CC2,4%
COCC[C@]1(O)CCN(C(=O)c2cc3c(s2)CCCC3)C[C@H]1C,-18%
COC(=O)c1ccc2c(c1)N(CC(=O)Nc1ccc(OC)c(Cl)c1)C(=O)c1ccccc1S2,i
CNCC(=O)N[C@@H]1C=C(C(=O)N[C@H](CC(C)C)C(N)=O)C[C@@H](O)[C@@H]1O,-4%[44.1 µM]
Cc1nc(-c2ccc(F)cc2)n(CC(=O)Nc2ccc(F)cc2)c(=O)c1CCO,i
CC(C)N1C[C@H](C(=O)N2CCOCC2)[C@H](C(=O)O)C1,-20%
O=C(COc1ccccc1)N1CCC2(CC1)CC(N1CCN(c3ccccc3)CC1)CCO2 (stereo not given),i
Cn1cc(-c2cc(=O)c3ccnc(NC4CCOCC4)c3o2)cn1,-27%[44.1 µM]
Cc1ccc(-n2nc(C)c3c(C)c(CCC(=O)NCc4cccc(Cl)c4)c(C)nc32)cc1C,-6%
CCc1cc(=O)n(CC(=O)Nc2ccccc2C)c(-c2ccccc2)n1,10µM*
COCCn1c(CN(C)CC2COc3ccccc3O2)cnc1S(=O)(=O)CC1CC1 (stereo not given),-16%
O=C1N(Cc2ccc(F)cc2)CCCC12CCN(CC1CCCC1)C2 (stereo not given),4µM*
O=C(Cc1ccc2c(c1)OCO2)N(Cc1ccncc1)Cc1cccc(OCCc2ccc(F)cc2)c1,11µM*
COc1ccc(C(=O)NCC2Cn3cccc3C(=O)N2Cc2ccccc2)cc1OC (stereo not given),-19%
COc1cccc(CNC(=O)[C@@H]2C[C@@H](O)CN2C2CCN(C(=O)CC3CCCC3)CC2)c1,i
CC(=O)N1CCc2c(sc3c2c(=O)n(Cc2ccccc2)c(=O)n3Cc2ccc(C)cc2)C1,-10%
COc1ccc(-n2c(=O)c3c(n2Cc2ccccc2)CN(C(=O)C2CCCO2)CC3)cc1 (stereo not given),-5%[44.1 µM]
Cc1cnc(C2CC2)n1CCNC(=O)C1CCN1C1CCCCC1 (stereo not given),-1%
COc1ccc(-c2cc3ccc(O)c(CN4CCC(C)CC4)c3oc2=O)cc1OC,2.5µM*
SMILES,Pf Dd2 inh
CC(=O)N1CCOc2ccc(S(=O)(=O)NCC3CNCCOC3)cc21 (stereo not given),9%
CCC[C@@H]1CN(Cc2[nH]cc(C)c(=O)c2C)C[C@H]1C(=O)O,-5%
O=C(NC1CCCC1)c1ccc2c(c1)N(Cc1ccccc1Cl)C(=O)c1ccccc1S2,-9%
COc1cccc(CNC(=O)CN2CC3CC(C2)[C@H]2CCCC(=O)N2C3)c1OC (stereo not given in full),-20%
CCOc1ccc(S(=O)(=O)c2c(C(=O)c3ccc(C)c(C)c3)cnc3ccccc23)cc1,7.9µM*
CCN(Cc1ccncc1)C(=O)CC1CCCN(c2cnn(CCOC)c(=O)c2)C1 (stereo not given),-13%
Cc1ccn2c(NC(=O)c3cccc(Cl)c3)c(-c3ccccc3)nc2c1,-19%
CCCCN1CCN(c2nc(-c3ccccc3)nc3c2CCNC3)CC1=O,11µM*
CCOC(=O)c1ccc(N2C(=O)c3n[nH]c(-c4cccs4)c3C2c2ccc(OC)cc2OC)cc1 (stereo not given),11µM*
O=C1N(Cc2ccccn2)C[C@H]2CN(Cc3cccc(OC(F)(F)F)c3)CCN12,i
Cc1ccc(CN2C(=O)c3ccccc3Sc3ccc(C(=O)NC4CCCC4)cc32)cc1,-5%
CCN(CC)CCNC(=O)CCc1cc2cc(OC)ccc2[nH]c1=O,31%
O=S(=O)(N1CCOCC1)N1CCOC(CCCc2ccccc2)C1 (stereo not given),-15%
COc1ccccc1NC(=O)C1CCCN(c2nnc(C)c3c(C)n(-c4ccccc4)nc23)C1 (stereo not given),-5%
COc1ccc(C(=O)Nc2cccc(-c3nnc4n3CCCC4)c2)cc1OC,5µM*
Clc1cc(NCC2CC2)n2nccc2n1,-9%[44.1 µM]
O=C(O)CN1CCN(Cc2ccc(OCCc3ccccc3)cc2)CC1=O,-9%
CCCNC(=O)N1CC[C@@H](CC(=O)O)[C@@H](CC2=NCCc3cc(F)ccc32)C1,i
CC(C)c1nc(NC2CCCC2)ncc1C(=O)O,9%
CC(C)NC(=O)Cn1nc2c(cc1=O)CCCC2,-16%
COc1ccccc1NC(=O)C1c2ccccc2C(=O)N(Cc2ccccc2)C12CCCC2 (stereo not given),11µM*
CCCCN1CCN(C(=O)c2cc(Cl)c(C)c(Cl)c2)CC1=O,-7%
O=c1c2oc3ccccc3c2n(Cc2ccccc2)c(=O)n1Cc1ccc2c(c1)OCO2,-4%
CC(C)NC[C@H]1O[C@@H]2C[C@@H](CC(=O)NCc3cnn(C)c3)O[C@@H]2[C@@H]1O,16%[44.1 µM]
CC(=O)N1C[C@@H]2CCCN3CCC[C@@H]([C@H]23)[C@H]1CCCC(=O)NCCCN1CCCCC1,-11%
SMILES,Pf Dd2 inh
Cc1cc(CC(C)n2ccnc2-c2cc3n(n2)CCCNC3)n[nH]1 (stereo not given),-3%
Cc1cnc(C2CC2)n1CCN,i
COc1ccc(Cl)cc1NC(=O)Nc1c[nH]c(=O)[nH]c1=O,37%
COc1ccccc1-c1ccc(CN2CC3CCC(C2)N3c2ccc(C(F)(F)F)cc2)cc1,-24%
CCC1c2nccn2CCCN1C(=O)c1ccc2c(c1)OCO2 (stereo not given),-20%
COc1cccc(C(=O)N2CCn3c(nnc3C3CC3)C2)c1,7%[44.1 µM]
CC1CCC2(CC1)NC(=O)N(CC(=O)NC1CCCCC1)C2=O (stereo not given),1%
CCN1C(=O)C2(CCN(S(=O)(=O)c3ccc(C)cc3)CC2)c2ccccc21,0%
COc1cccc(N2C(=O)NC(=NC3CCCC3)C23CCN(CC2CCCCC2)C3)c1 (stereo not given),10µM*
CC(=O)C1=C(c2ccc(Cl)c(Cl)c2)N(C(C)=O)n2c(nnc2-c2ccccc2)S1,35%
CNC(=O)C1CN(c2cccc(Cl)c2)C(=O)N1 (stereo not given),-1%[44.1 µM]
COc1ccccc1N1CCCc2ncc(C(=O)NCCc3ccccc3)cc21,i
Cc1ccc(Nc2sc(C(=O)c3ccccc3)c(N)c2S(=O)(=O)c2ccccc2)c(C)c1,10µM*
COc1cc(C2c3c(oc4cc(C)c(C)cc4c3=O)C(=O)N2CCCN2CCOCC2)ccc1O (stereo not given),12%
O=C(NC1CC1)[C@@H]1C[C@H](Oc2ccccc2)CN1S(=O)(=O)c1cccc(F)c1,12%
O=C(Cc1ccc(N(Cc2ccccc2)C(=O)c2ccco2)cc1)Nc1ccccc1,-7%
